Records with an inconclusive call do not appear. Calls of active or inactive are those of the source. The call rests on the fitted dose curve; in most records, active means well fitted curve in the direction sought with a large enough effect in the repeat runs; inconclusive means weak or mixed curves; inactive means no such curve, though single readings can be large; an effect the other way counts as inactive or inconclusive.
Tests used:
[1] = Caspase-3/7 induction in HepG2 cells by small molecules, qHTS assay (AID 1346978); details: HepG2 caspase-3/7 activation, Caspase-Glo luminescence, 17 h; series mostly up to 92.4 µM; further: on the % scale 0 is the no-effect control and ±100 the full control effect; nearly all actives have a fitted effect of over 15% in size
In short: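 Wild-type HepG2 cells (2,000/well) were settled 5 h at 37 C, 5% CO2, then exposed to compounds in DMSO for 17 h. Caspase-3/7 activity was read by luminescence 30 min after adding Caspase-Glo 3/7 reagent at room temperature.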

[2] = Caspase-3/7 induction in CHO-K1 cells by small molecules, qHTS assay (AID 1346980); details: CHO-K1 caspase-3/7 induction, Caspase-Glo luminescence, 17 h; series mostly up to 92.4 µM; further: on the % scale 0 is the no-effect control and ±100 the full control effect; nearly all actives have a fitted effect of over 15% in size
In short: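 Wild-type cells were seeded at 1,500 per well and settled 5 hr at 37 C, 5% CO2, then exposed to DMSO-dissolved compounds for 17 hr. Caspase-Glo 3/7 reagent was added, and luminescence was read after 30min at room temperature.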

[3] = target: Nuclear receptor subfamily 1 group I member 2 (Homo sapiens) (UniProt O75469); test: Human pregnane X receptor (PXR) small molecule agonists, qHTS assay (AID 1346982); details: PXR-Luc HepG2, CYP3A4 luciferase reporter, 24 h; series mostly up to 92.4 µM; further: on the % scale 0 is the no-effect control and ±100 the full control effect; nearly all actives have a fitted effect of over 35% in size
Chain of Nuclear receptor subfamily 1 group I member 2 (Homo sapiens) (O75469 whole entry, looked up): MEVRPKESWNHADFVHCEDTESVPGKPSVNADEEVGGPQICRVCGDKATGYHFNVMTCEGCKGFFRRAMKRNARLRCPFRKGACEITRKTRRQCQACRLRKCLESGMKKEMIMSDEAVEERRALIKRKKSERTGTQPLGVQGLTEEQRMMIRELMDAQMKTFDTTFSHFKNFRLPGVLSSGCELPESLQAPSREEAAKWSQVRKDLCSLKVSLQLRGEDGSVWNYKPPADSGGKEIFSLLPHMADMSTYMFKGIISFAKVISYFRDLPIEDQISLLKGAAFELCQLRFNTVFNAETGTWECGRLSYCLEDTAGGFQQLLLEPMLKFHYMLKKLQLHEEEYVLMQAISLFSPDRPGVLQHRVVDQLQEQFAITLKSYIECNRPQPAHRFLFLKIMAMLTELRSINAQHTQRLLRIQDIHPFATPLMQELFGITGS
In short: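 Agonist mode: luminescence from ONE-Glo after 24 h compound exposure at 37C in HepG2 cells carrying hPXR-responsive CYP3A4 luciferase, plated in charcoal-stripped serum medium 5 h beforehand.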

[4] = target: Cytochrome P450 2D6 (Homo sapiens) (UniProt P10635); test: Cytochrome P450 Family 2 Subfamily D Member 6 (CYP2D6) small molecule antagonists: luciferase reporter qHTS assay (AID 1671196); details: P450-Glo CYP2D6 enzyme assay, luciferin luminescence, 1 h; series mostly up to 115 µM; further: potency means the concentration at half of the fitted maximal effect; nearly all actives have a fitted effect of over 50% in size
Chain of Cytochrome P450 2D6 (Homo sapiens) (P10635 whole entry, looked up): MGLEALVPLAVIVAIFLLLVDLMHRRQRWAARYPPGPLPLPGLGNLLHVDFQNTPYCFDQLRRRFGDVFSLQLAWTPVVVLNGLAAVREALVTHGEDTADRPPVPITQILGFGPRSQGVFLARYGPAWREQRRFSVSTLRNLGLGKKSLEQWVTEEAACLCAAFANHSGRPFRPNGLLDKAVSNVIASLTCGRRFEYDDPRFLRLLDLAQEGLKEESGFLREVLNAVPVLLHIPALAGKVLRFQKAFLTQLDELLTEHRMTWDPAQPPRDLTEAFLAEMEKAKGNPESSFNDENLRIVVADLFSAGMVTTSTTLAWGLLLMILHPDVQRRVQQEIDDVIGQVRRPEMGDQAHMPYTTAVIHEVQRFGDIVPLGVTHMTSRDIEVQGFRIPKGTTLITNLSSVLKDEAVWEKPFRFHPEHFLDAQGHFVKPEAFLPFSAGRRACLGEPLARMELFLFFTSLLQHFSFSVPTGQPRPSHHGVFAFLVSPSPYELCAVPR
In short: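 CYP2D6 activity was followed as luminescence from its luciferin product after a 1 h NADPH-driven reaction at room temperature. Enzyme-substrate mix and compound were pre-incubated for 10 min, and the signal was read 20 min after adding detection reagent.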

[5] = Caspase-3/7 induction in HepG2 cells by small molecules, qHTS cell viability counter screen (AID 1346981); details: CellTiter-Fluor fluorescence, 17 h; series mostly up to 92.4 µM; further: on the % scale 0 is the no-effect control and ±100 the full control effect; nearly all actives have a fitted effect of over 30% in size
In short: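 CellTiter-Fluor fluorescence measured viability in the same wells used for Caspase-Glo 3/7. HepG2 (wild type) at 2,000 cells/well were pre-incubated 5 hr, dosed, and given reagent at 16 hr, with 1 hr further at 37C.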

[6] = target: Cytochrome P450 2C19 (Homo sapiens) (UniProt P33261); test: Cytochrome P450 Family 2 Subfamily C Member 19 (CYP2C19) small molecule antagonists: luciferase reporter qHTS assay (AID 1671197); details: P450-Glo CYP2C19 enzyme, luciferin luminescence, 1 h; series mostly up to 52.9 µM; further: nearly all actives have a fitted effect of over 65% in size; further: potency means the concentration at half of the fitted maximal effect
Chain of Cytochrome P450 2C19 (Homo sapiens) (P33261 whole entry, looked up): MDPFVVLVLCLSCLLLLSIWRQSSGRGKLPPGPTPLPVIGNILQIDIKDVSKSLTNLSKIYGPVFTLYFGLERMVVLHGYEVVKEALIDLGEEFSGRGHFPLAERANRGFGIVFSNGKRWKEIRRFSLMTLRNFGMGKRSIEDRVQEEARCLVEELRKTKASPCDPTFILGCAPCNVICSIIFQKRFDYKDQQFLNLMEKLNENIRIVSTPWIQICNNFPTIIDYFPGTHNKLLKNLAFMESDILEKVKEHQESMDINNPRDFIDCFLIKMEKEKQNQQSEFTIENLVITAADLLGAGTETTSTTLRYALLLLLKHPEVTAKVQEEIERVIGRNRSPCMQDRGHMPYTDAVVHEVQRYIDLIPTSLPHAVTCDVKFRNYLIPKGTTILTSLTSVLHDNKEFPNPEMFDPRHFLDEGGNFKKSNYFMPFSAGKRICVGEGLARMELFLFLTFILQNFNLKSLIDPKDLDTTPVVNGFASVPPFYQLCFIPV
In short: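 First, compounds are pinned into enzyme-substrate mix and held 10 min at room temperature. Second, NADPH regeneration solution is added and plates incubate 1 h at 37C. Third, detection reagent is added and luminescence read after 20 min.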

[7] = target: Nuclear receptor subfamily 1 group I member 2 (Rattus norvegicus) (UniProt Q9R1A7); test: Rat pregnane X receptor (rPXR) activation by small molecules, qHTS assay (AID 1346983); details: rPXR luciferase reporter cells, One-Glo luminescence, 24 h; max activation: active compounds read high; further: on the % scale 0 is the no-effect control and ±100 the full control effect; nearly all actives have a fitted effect of over 20% in size
Chain of Nuclear receptor subfamily 1 group I member 2 (Rattus norvegicus) (Q9R1A7 whole entry, looked up): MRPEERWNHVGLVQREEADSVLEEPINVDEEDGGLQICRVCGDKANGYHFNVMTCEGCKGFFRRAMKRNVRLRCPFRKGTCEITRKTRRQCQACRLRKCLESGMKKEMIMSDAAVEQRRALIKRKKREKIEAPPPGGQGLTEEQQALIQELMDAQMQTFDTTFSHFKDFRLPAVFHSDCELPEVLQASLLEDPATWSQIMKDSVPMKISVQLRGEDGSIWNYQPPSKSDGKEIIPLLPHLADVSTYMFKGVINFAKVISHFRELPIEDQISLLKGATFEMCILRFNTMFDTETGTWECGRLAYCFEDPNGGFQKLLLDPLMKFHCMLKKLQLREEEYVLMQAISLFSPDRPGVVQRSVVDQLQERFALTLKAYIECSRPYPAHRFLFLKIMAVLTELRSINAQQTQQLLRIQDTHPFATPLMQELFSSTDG
In short: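 Cell-based rPXR luciferase reporter assay, 2,000 cells per well, rested 5hr at 37 C before compound addition in DMSO, then 24 hr at 37 C. One-Glo reagent was added and luminescence read after 30 min at room temperature.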

[8] = target: Nuclear receptor subfamily 1 group I member 2 (Homo sapiens) (UniProt O75469); test: Human pregnane X receptor (PXR) activation by small molecules, qHTS assay (AID 1346985); details: DPX-2 HepG2 CYP3A4-luciferase, 24 h; series mostly up to 38.3 µM; further: nearly all actives have a fitted effect of over 40% in size; further: potency means the concentration at half of the fitted maximal effect; on activation: on the % scale 0 is the no-effect control and ±100 the full control effect
In short: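 DPX-2 cells (HepG2 co-transfected with a PXR response element and a CYP3A4-promoter luciferase construct) were seeded at 2,000 per well, rested 5 hr at 37C, then exposed to DMSO-dissolved compounds for 24 hr. Activation was read as luciferase luminescence.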

[9] = target: Nuclear receptor subfamily 1 group I member 2 (Homo sapiens) (UniProt O75469); test: CYP3A4 induction through human pregnane X receptor (PXR) by small molecules, qHTS assay (AID 1346984); details: DPX-2 HepG2 PXR, CYP3A4-luciferin luminescence, 24 h; series mostly up to 46.1 µM; further: nearly all actives have a fitted effect of over 40% in size; further: potency means the concentration at half of the fitted maximal effect; on activation: on the % scale 0 is the no-effect control and ±100 the full control effect
In short: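 Read-out is luminescence after One-Glo addition, following a 3 hr, 37C incubation with Luciferin-IPA CYP3A4 substrate (3uM final). Before that, compounds were on DPX-2 cells (HepG2 co-transfected with PXR element plus CYP3A4-promoter luciferase) for 24 hr at 37C.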

CCOc1ccc(N)c([N+](=O)[O-])c1
inactive: Potency [1] | Potency [2] | Potency [3]
active: Potency [4] 71 µM

NC(=O)C(c1ccccc1)(c1ccccc1)[C@@H]1CCN(CCc2ccc3c(c2)CCO3)C1
inactive: Potency [1] | Potency [2] | Potency [5] | Potency [6]
active: Potency [4] 0.389 µM

OC(CN1CCC(Cc2ccc(F)cc2)CC1)c1ccc(Cl)cc1 (stereo unspecified)
active: Potency [4] 0.138 µM
inactive: Potency [1] | Potency [2] | Potency [3] | max activation [7] -1.2% | Potency [8] | Potency [6]

CN1CCC(=C2c3ccccc3Sc3ccccc32)CC1
inactive: Potency [1] | Potency [2] | Potency [3] | max activation [7] -5.4%
active: Potency [9] 10 µM | Potency [8] 14.1 µM | Potency [4] 3.47 µM | Potency [6] 38.9 µM

O=C1OC(CN2CCOCC2)CN1/N=C/c1ccc([N+](=O)[O-])o1 (stereo unspecified)
active: Potency [4] 38.9 µM
inactive: Potency [1] | Potency [2] | Potency [3] | max activation [7] -7.02% | Potency [9] | Potency [8] | Potency [6]

CN1CCC(N(Cc2cccs2)c2ccccc2)CC1
inactive: Potency [1] | Potency [2] | Potency [6]
active: Potency [4] 0.436 µM

Reference: PubChem BioAssay (Tox21)
